PubChem BioAssay (EPA / NIEHS)
Inconclusive results are not listed. Calls of active or inactive are those of the source. Rule for the calls: active = hit-call score of the fitted dose curve at least 0.9, where 1 is the maximum; inconclusive = response in the unintended direction; inactive = score below 0.9.

read-out: Cytochrome P450 2B6 (Homo sapiens) (UniProt P20813); experiment: CLD_CYP2B6_48hr: CellzDirect (CLD) Gene Expression Assay for xenobiotic metabolism (CYP2B6) at 48 hours (AID 2283699);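 note: actives raise transcript level above DMSO so potency reflects induction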
Protocol: CLD_48hr is a cell-based, multiplexed-readout assay that uses hepatocyte, a human liver primary cell, with measurements taken at 48 hours after chemical dosing in a 96-well plate.CLD_CYP2B6_48hr is one of 16 assay component(s) measured or calculated from the CLD_48hr assay. It is designed to make measurements of mRNA induction, a form of inducible reporter, as detected with chemiluminescence signals by Quantitative Nuclease Protection Assay (qNPA) technology.Data from the assay component CLD_CYP2B6_48hr was analyzed at the endpoint, CLD_CYP2B6_48hr, in the positive analysis fitting direction relative to DMSO as the negative control and baseline of activity. Using a type of inducible reporter, gain-of-signal activity can be used to understand changes in the reporter gene as they relate to the gene CYP2B6. Furthermore, this assay endpoint can be referred to as a primary readout. To generalize the intended target to other relatable targets, this assay endpoint is annotated to the cyp intended target family, where subfamily is xenobiotic metabolism.
Human hepatocyte cultures were treated daily for two consecutive days with fresh dosing solutions containing appropriate concentrations of the 320 ToxCast chemicals (chemical identities were blinded to CellzDirect and other ToxCast collaborators), vehicle control (0.2% DMSO), and positive control inducers as summarized in Table 1. Due to the large number of treatment groups and chemicals examined, the ToxCast chemicals were divided into two groups (spanning two independent cultures of hepatocytes from separate donor preparations (Hu778: ToxCast plates 1 and 2; Hu776: ToxCast plates 3 and 4). Each preparation of human hepatocyte cultures was treated with respective vehicle control, medium only control, set of six positive controls/reference chemicals for the five hepatic receptor pathways, and a subset of eight of the ToxCast chemicals (indoxacarb, pyrithiobac-sodium, norflurazon, cyhalofop-butyl, methomyl, thiram, acetochlor, and propiconazole). These replicate data, coupled with internal replicates designed within the blinded ToxCast chemical library, provided additional data to evaluate interindividual differences between hepatocyte preparations and their potential impact on chemical profiles.Cell morphology and integrity were evaluated using phase-contrast microscopy as an indicator of hepatocyte cell health (Tyson & Green, 1987). Cultures for each treatment group (i.e., media, vehicle [0.2% DMSO], positive control inducers [multiple concentrations], and the ToxCast chemicals [multiple concentrations]) were observed and cell morphology was assessed relative to vehicle control cultures at each harvest time point (0, 6, 24, or 48 h). […] Images were evaluated at the conclusion of the study to assess changes in cell integrity and account for the effects of chemical exposure on uncharacteristic changes in concentration-dependent gene expression profiles. The results from these determinations of apparent cytotoxicity were annotated (yes/no) alongside the corresponding qNPA data for reference.At the conclusion of each treatment period, hepatocyte cultures (96-well) were washed with 1 volume of HBSS, lysed by addition of 25 ul ArrayPlate lysis buffer (HTG, Tucson, AZ), and 70 ul/well of Denaturation Oil, denatured by incubation at 95C for 10 min, and frozen at approximately -70C until analysis by nuclease protection assay (qNPA) (Roberts et al., 2007). For qNPA analysis, cell lysates were thawed at 50C for approximately 30 min, qNPA probes were added, and samples were incubated at 95C for 10 min to begin the detection process by denaturing the target RNA, dissociating the duplexes and secondary structure hybridization. At the conclusion of the hybridization period, S1 nuclease reagent was added to each sample to digest all nonprotected nucleotides at 50C for 60-90 min. […]

SMILES | AC50 | outcome
CC(C)OC(=O)Nc1cccc(Cl)c1 | 20000 nM (active) | 
CCC(C)(C)C(=O)OC1=C(c2ccc(Cl)cc2Cl)C(=O)OC12CCCCC2 |  | inactive
COP(=O)(OC)OC=C(Cl)Cl |  | inactive
C[C@H]1[C@H](c2ccc(Cl)cc2)SC(=O)N1C(=O)NC1CCCCC1 | 1900 nM (active) | 
O=C(NC(=O)c1c(F)cccc1F)Nc1ccc(OC(F)(F)C(F)OC(F)(F)F)c(Cl)c1 (stereo not given) |  | inactive
ClC1C(Cl)C(Cl)C(Cl)C(Cl)C1Cl (stereo not given) | 44.1 nM (active) | 
COC(=O)c1ccccc1S(=O)(=O)NC(=O)N(C)c1nc(C)nc(OC)n1 |  | inactive
CC(C)N(C(=O)COc1nnc(C(F)(F)F)s1)c1ccc(F)cc1 | 10900 nM (active) | 
O=[N+]([O-])/N=C1\NCCN1Cc1ccc(Cl)nc1 |  | inactive
O=S(=O)(O)C(F)(F)C(F)(F)C(F)(F)C(F)(F)C(F)(F)C(F)(F)C(F)(F)C(F)(F)F |  | inactive
COC(=O)c1ccccc1CS(=O)(=O)NC(=O)Nc1nc(OC)cc(OC)n1 |  | inactive
CCS(=O)(=O)c1cccnc1S(=O)(=O)NC(=O)Nc1nc(OC)cc(OC)n1 |  | inactive
Clc1ccccc1-c1nnc(-c2ccccc2Cl)nn1 | 3080 nM (active) | 
CC(C)(C)C(O)/C(=C\c1ccc(Cl)cc1Cl)n1cncn1 (stereo not given) | 983 nM (active) | 
CCOc1nc(NC)nc(NC(=O)NS(=O)(=O)c2ccccc2C(=O)OC)n1 |  | inactive
OCCOc1ccccc1 |  | inactive
O=S1OCC2C(CO1)C1(Cl)C(Cl)=C(Cl)C2(Cl)C1(Cl)Cl (stereo not given) | 980 nM (active) | 
CCCN(CCC)c1c([N+](=O)[O-])cc(C(F)(F)F)cc1[N+](=O)[O-] | 1370 nM (active) | 
CNC(=O)Oc1ccccc1OC(C)C | 1510 nM (active) | 
Cc1cc(C)nc(NC(=O)NS(=O)(=O)c2ccccc2C(=O)OC2COC2)n1 |  | inactive

SMILES | AC50 | outcome
COP(=S)(OC)Oc1ccc([N+](=O)[O-])cc1 | 7550 nM (active) | 
CCOCN(C(=O)CCl)c1c(C)cccc1CC | 509 nM (active) | 
Cc1[nH]c(=O)n(C(C)(C)C)c(=O)c1Cl | 4850 nM (active) | 
CCC(C)Nc1c([N+](=O)[O-])cc(C(C)(C)C)cc1[N+](=O)[O-] (stereo not given) | 2440 nM (active) | 
COP(=S)(OC)Oc1ccc(SC)c(C)c1 | 4480 nM (active) | 
CCOC1Oc2ccc(OS(C)(=O)=O)cc2C1(C)C (stereo not given) | 1440 nM (active) | 
O=C(Nc1ccccc1)Nc1cnns1 | 5630 nM (active) | 
N#Cc1c(Cl)c(Cl)c(Cl)c(C#N)c1Cl | 0.962 nM (active) | 
CNC(=O)/C=C(\C)OP(=O)(OC)OC |  | inactive
O=C(O)CCCOc1ccc(Cl)cc1Cl |  | inactive
O=[N+]([O-])c1c(Cl)c(Cl)c(Cl)c(Cl)c1Cl | 1900 nM (active) | 
CCc1ccc(C(=O)NN(C(=O)c2cc(C)cc(C)c2)C(C)(C)C)cc1 | 2180 nM (active) | 
Oc1ccc(Cl)cc1Cc1ccccc1 |  | inactive
CCCN(CCOc1c(Cl)cc(Cl)cc1Cl)C(=O)n1ccnc1 | 128 nM (active) | 
CC1(C)C(C=C(Cl)Cl)C1C(=O)OC(C#N)c1ccc(F)c(Oc2ccccc2)c1 (stereo not given) | 7550 nM (active) | 
COc1nn(CSP(=S)(OC)OC)c(=O)s1 | 655 nM (active) | 
C#CCN1C(=O)COc2cc(F)c(N3C(=O)C4=C(CCCC4)C3=O)cc21 | 652 nM (active) | 
COc1cc(OC)nc(NC(=O)NS(=O)(=O)c2cc(NC=O)ccc2C(=O)N(C)C)n1 |  | inactive
O=C(O)C(F)(F)C(F)(F)C(F)(F)C(F)(F)C(F)(F)C(F)(F)C(F)(F)F |  | inactive
CCC(C)(NC(=O)c1cc(Cl)c(C)c(Cl)c1)C(=O)CCl (stereo not given) | 0.403 nM (active) | 
